From PubChem BioAssay (EPA / NIEHS)
Records with an inconclusive call do not appear. Active and inactive are the calls of the source. How the source made its calls: active means hit-call score of the fitted dose curve at least 0.9, where 1 is the maximum; inconclusive means response in the unintended direction; inactive means score below 0.9.

Assay: Tanguay_ZF_120hpf_SOMI_legacy: (Legacy) Oregon State University Tanguay Lab 120 Hour Post-fertilization zebrafish Assay for Somite Malformation (AID 2283647)
Experimental: Tanguay_ZF_120hpf_legacy is a whole embryo, multiplexed endpoint assay using zebrafish larvae exposed for 120 hours post fertilization on a 96-well plate.Tanguay_ZF_120hpf_SOMI_legacy is one of one assay component(s) measured or calculated from the Tanguay_ZF_120hpf_legacy assay. It is designed to make measurements of zebrafish development as detected with brightfield microscopy of developing zebrafish embryos.Data from the assay component Tanguay_ZF_120hpf_SOMI_legacy was analyzed into 1 assay endpoints. This assay endpoint, Tanguay_ZF_120hpf_SOMI_legacy, was analyzed in the positive analysis fitting direction relative to DMSO as the negative control and baseline of activity. Using a type of morphology reporter, gain-of-signal activity can be used to understand changes in developmentals as they relate to the whole embryo. To generalize the intended target to other relatable targets, this assay endpoint is annotated to the zebrafish development intended target family, where the subfamily is somitogenesis.
Zebrafish husbandry: Tropical 5D wild-type adult zebrafish were housed in at an approximate density of 1000 per 100 gallon tank at the Sinnhuber Aquatic Research Laboratory, Oregon State University, Corvallis, OR. Each tank was kept at standard laboratory conditions of 28C on a 14-h light/10-h dark photoperiod in fish water consisting of reverse osmosis water supplemented with a commercially available salt (Instant Ocean). Spawning funnels were placed into the tanks the night prior, and embryos were collected and staged. To increase bioavailability, the chorion was enzymatically removed using pronase (63.6mg/ml, >/= 3.5U/mg, Sigma-Aldrich: P5147) at 4 hours post fertilization (hpf) using a custom automated dechorionator.Chemical exposures: Six hpf dechorionated embryos were placed 1 embryo per well in a 96-well plate prefilled with 90 ul of EM using automated embryo placement systems (AEPS). Ten microliters of each row of dilution plate 2 was added to 2 exposure plates. The final DMSO concentration used was 0.64% (vol/vol). Thirty-two embryos were also exposed to 5uM trimethyltin chloride (positive control). Plates were sealed to prevent evaporation and foil covered to reduce light exposure and kept in a 28C incubator. Embryos were statically exposed until 120 hpf. At 24 hpf, embryos were assessed for photomotor response using a custom photomotor response analysis tool (PRAT) and for developmental toxicity endpoints (MO24: mortality at 24 hpf, DP: developmental progression, SM: spontaneous movement, and NC: notochord distortion). At 120 hpf, locomotor activity was measured using Viewpoint Zebralab and assessed for 18 endpoints. Zebrafish acquisition and analysis program (ZAAP), a custom program designed to inventory, acquire, and manage zebrafish data, was used to collect developmental endpoints as either present or absent (i.e., binary responses were recorded). If mortality occurred for an embryo (at either 24 or 120 hpf), the non-mortality endpoints were not measured.
For CCCCC(CC)COP(=O)(OCC(CC)CCCC)OCC(CC)CCCC (stereo not given), the outcome was “inactive”. In the case of CC(=O)[C@@]1(O)CC[C@H]2[C@@H]3CCC4=CC(=O)CC[C@]4(C)[C@H]3CC[C@@]21C, the outcome is reported as “inactive”. In the case of CN(C)C(=O)NC1(c2ccccc2)CCN(CCC[C@]2(c3ccc(Cl)c(Cl)c3)CCCN(C(=O)c3ccccc3)C2)CC1, the outcome is reported as “inactive”. With CCCCCCCCCCCCCCCCO the outcome was “inactive”. For CC(=O)OCC(COC(C)=O)OC(C)=O, the outcome was “inactive”. For Cc1cc(SC2=C(O)C[C@@](CCc3ccc(N)cc3)(C(C)C)OC2=O)c(C(C)(C)C)cc1CO, the outcome was “inactive”. With S=c1[nH]c2ccccc2s1 the AC50 was 44.5 µM (active). With NC(=Nc1ccccc1)Nc1ccccc1 the outcome was “inactive”. In the case of Cc1occc(=O)c1O, the outcome is reported as “inactive”. With O=C(NS(=O)(=O)/C=C/c1cccs1)c1ccc(F)cc1Br the outcome was “inactive”. In the case of O=NO, the outcome is reported as “inactive”. In the case of C/C=C/C=C/C(=O)O, the outcome is reported as “inactive”. For Cn1cnc2c1c(=O)[nH]c(=O)n2C, the outcome was “inactive”. For CCc1nc(N)nc(N)c1-c1ccc(Cl)cc1, the outcome was “inactive”. With O=C(Oc1ccccc1)c1cccc(C(=O)Oc2ccccc2)c1 the outcome was “inactive”. With CSc1ccc(Oc2ccc(S(N)(=O)=O)cc2CN(C)C)cc1C the outcome was “inactive”. With C/C=C/c1ccc(OC)cc1 the outcome was “inactive”. For Oc1ccc(O)cc1, the outcome was “inactive”. With CCC(C)N(C)C(=O)c1cc2ccccc2c(-c2ccccc2Cl)n1 (stereo not given) the outcome was “inactive”. For Cc1cc(Cc2ccc(N)c(C)c2)ccc1N, the outcome was “inactive”. In the case of O=C1c2c(O)cccc2Cc2cccc(O)c21, the outcome is reported as “inactive”. For CC(=O)OC1CC(C)OC(C)O1 (stereo not given), the outcome was “inactive”. In the case of N[C@@H](Cc1c[nH]c2ccccc12)C(=O)O, the outcome is reported as “inactive”. With O=C(O)CC(O)(CC(=O)O)C(=O)O the outcome was “inactive”. For CN(C)C(=O)NC1(c2ccccc2)CCN(CC[C@@]2(c3ccc(F)c(F)c3)CN(C(=O)c3ccccc3)CCO2)CC1, the outcome was “inactive”. In the case of CC(=O)O[C@]1(C(C)=O)CC[C@H]2[C@@H]3C=C(Cl)C4=CC(=O)[C@@H]5C[C@@H]5[C@]4(C)[C@H]3CC[C@@]21C, the outcome is reported as “inactive”. In the case of CC(COCC(C)OC(=O)c1ccccc1)OC(=O)c1ccccc1 (stereo not given), the outcome is reported as “inactive”. For Oc1ccccc1O, the outcome was “inactive”. For CCCC[C@H]1CN(CC2CCOCC2)C(=O)OC12CCN(C1(C)CCN(C(=O)c3c(C)ncnc3C)CC1)CC2, the outcome was “inactive”. With O=[Si]=O the outcome was “inactive”. With NC=O the outcome was “inactive”. For O=C1O[C@H]([C@H](O)CO)C(O)=C1O, the outcome was “inactive”. For CC1=C(C)S(=O)(=O)CCS1(=O)=O, the outcome was “inactive”. In the case of CCCCCCCCCC[N+](C)(C)[O-], the outcome is reported as “inactive”. In the case of CC(=O)S[C@H](C(=O)N[C@H]1Cc2ccccc2[C@H]2CCC[C@@H](C(=O)O)N2C1=O)C(C)C, the outcome is reported as “inactive”. In the case of O=C1CCCCC1, the outcome is reported as “inactive”. With O=C(O)c1[nH]n(-c2ccc(S(=O)(=O)O)cc2)c(=O)c1N=Nc1ccc(S(=O)(=O)O)cc1 the outcome was “inactive”. In the case of CCCCCCCC(=O)OC, the outcome is reported as “inactive”. In the case of Cc1cn([C@H]2C=C[C@@H](CO)O2)c(=O)[nH]c1=O, the outcome is reported as “inactive”. In the case of CC(N)=O, the outcome is reported as “inactive”.
